ChEMBL document CHEMBL4513216, “Probing the Open Global Health Chemical Diversity Library for Multistage-Active Starting Points for Next-Generation Antimalarials” (ACS Infect Dis, 2020)
Out of some 68,000 compounds screened, about 2,700 (4%) showed an effect of 50% or more. The list comes from a sample in which strong results are over-represented; it also holds similar structures and randomly drawn compounds.

Tested on: Plasmodium berghei
Experiment: Screen against P. berghei liver stage (PbLuc), transformed with Luciferase, at 2uM
Format: functional, HepG2
Settings: tested at 2 uM

| SMILES | INHIBITION |
| --- | --- |
| O=C(O)c1cccnc1N1CCN(Cc2ccc(F)cc2)C(CCO)C1 (stereo not drawn) | 78.43% |
| CN(C)c1nc(N)nc(CN2CCC(c3ccccc3)CC2)n1 | 29.6% |
| Cc1c(C2=NS(=O)(=O)N(C)C(C(=O)Nc3ccc(Br)cc3)=C2)cnn1C | 22.84% |
| CCOc1cc(C)nc(N2CCN(C(=O)c3cn[nH]c3CC)CC2)n1 | 38.76% |
| CN(Cc1csc(-c2cccs2)n1)Cc1cccnc1N | 27.47% |
| O=C(NC1CCC1)C1CCC2(CN(C(=O)c3ccno3)C2)O1 (stereo not drawn) | 57.85% |
| O=C1N(CCCc2ccccc2)CCCC12CCN(C(CO)CO)C2 (stereo not drawn) | 7.13% |
| Cc1n[nH]c(=O)c2c(NC(=O)CN3CCC(O)CC3)oc(C)c12 | 5.72% |
| c1coc(CN2CCn3c(CN4CCOCC4)nnc3C2)c1 | 8.99% |
| CCn1cc(CNCC(c2ccc(C)s2)N2CCOCC2)cn1 (stereo not drawn) | 8.33% |
| Cc1cc(N)cc(C2CN(Cc3cc[nH]n3)CCO2)n1 (stereo not drawn) | 26.14% |
| CC(c1ccon1)N(C)S(=O)(=O)NCc1ccccc1 (stereo not drawn) | -6.7% |
| Cc1cccc(C2(NCCCS(C)(=O)=O)CCCC2)c1 | 36.28% |
| CNC(=O)CNC1CC2(CCN(c3ncccn3)CC2)c2ccccc21 (stereo not drawn) | 70.75% |
| CCN(Cc1cccc(-c2ccncc2)c1)S(N)(=O)=O | 20.14% |
| CC(CNC(=O)c1nnn(-c2ccccc2)c1C(F)(F)F)N(C)C (stereo not drawn) | -10.14% |
| CCC(CC)n1nc(C)cc1NC(=O)C1CCOC1 (stereo not drawn) | -3.87% |
| NS(=O)(=O)N1CCc2ccc(NC(=O)Cc3ccccc3F)cc21 | 60.14% |
| Cc1occc1C(=O)N1Cc2nccn2CC(CN2CCOCC2)C1 (stereo not drawn) | 25.86% |
| CCNC(c1cccnc1)c1ccc(F)c(C)c1 (stereo not drawn) | 1.61% |
| O=C(O)CSc1nnc(-c2cn[nH]c2)n1-c1ccccc1C(F)(F)F | 71.98% |
| Cn1cc(C(=O)CC2CCCN2C(=O)c2ccncc2F)cn1 (stereo not drawn) | -5.09% |
| Cc1ncc2c(c1CNC(=O)C1(C)CCCCO1)CCNC2 (stereo not drawn) | -17.55% |
| Cc1ccc(CN2CCN(Cc3ccc(N(C)C)nc3)CC2=O)cc1C | 61.3% |
| COc1cccc2ccc(CN3CCN(c4ncccn4)CC3)nc12 | 38.8% |
| CN(C(=O)c1cn(C)cn1)[C@@H]1CCC[C@@H](Oc2ccccc2)[C@@H]1O | 32.81% |
| CC(C)Nc1ncnc2c1CCN(C(=O)NCc1cccc(F)c1)CC2 | -36.75% |
| c1cncc(-c2nccc(CN3CCC(N4CCCCC4)CC3)n2)c1 | 25.72% |
